The structures appear in SMILES notation. The campaign covered roughly 68,000 compounds. About 2,700 (4%) showed an effect of 50% or more. The sample holds strong results, similar compounds and a random draw of the others, so the mix is not that of the screen.

For the assay, the system named is Plasmodium berghei. Put plainly: Screen against P. berghei liver stage (PbLuc), transformed with Luciferase, at 2uM. It is filed as functional, HepG2. As to conditions: tested at 2 uM.
`O=C(NCCCn1nc2ccccn2c1=O)NC(C1CC1)C1CC1`: the INHIBITION came to -35.46%.

Consider `O=C(c1ccncc1)N1C[C@H]2CC[C@@H](C1)N(C(=O)N1CCOCC1)C2`, for which the INHIBITION is on record as -58.5%.

For `C[S+]([O-])c1nncn1CC(=O)c1ccc(Cl)c(Cl)c1` (stereo not given), the INHIBITION is recorded as 20.66%.

Consider `CS(=O)(=O)CCc1ncnn1-c1ccc(F)c(Cl)c1`, for which the INHIBITION is on record as 19.38%.

`O=C(CCc1nc2cc(Br)cnc2[nH]1)NCc1cccnc1`: the INHIBITION was determined as 10.22%.

As for `CCc1n[nH]c(C2CN(C(=O)c3ccc4c(c3)COC4)CCO2)n1` (stereo not given), the INHIBITION is reported as -0.99%.

`CCC[C@H]1CN(c2cncc(C(=O)N3CCCCC3)n2)C[C@@H]1N(C)C`: the INHIBITION is -16.39%.

Consider `CCn1nc(C)c(NC(=O)CN2CC[C@@H](F)C2)c1C`, for which the INHIBITION turned out to be -28.65%.

On to `CCc1cc(C(F)(F)F)n2nc(C3CCCN3C(=O)COC)cc2n1` (stereo not given), for which the INHIBITION is 33.56%.

With `CSCCc1nc(-c2ccc3c(c2)OCO3)n(C)n1`, the INHIBITION is 12.74%.

Take `Cn1ccnc1CN(Cc1ccccn1)Cc1ccccc1Cl`: the INHIBITION worked out at -8.33%.

In the case of `CC(C)(C)c1nc(CN2CCCC(Cn3cncn3)C2)cs1` (stereo not given), the INHIBITION is listed as 80.49%.

Regarding `O=C(NCC1CCOC1)N1CCN(Cc2ccc3c(c2)CCO3)CC1` (stereo not given), the INHIBITION is 10.62%.

As for `O=C(CCN1CCc2ccccc21)N1C[C@@H](O)[C@H](N2CCCC2)C1`, the INHIBITION came to 15.72%.

Take `COc1ccc(F)cc1C(=O)C1CCCN(Cc2ccc(C)s2)C1` (stereo not given): the INHIBITION amounted to 49.02%.

As to `Cc1nc(-c2ccccc2C(=O)O)cc(C2CCN(C(C)C)C2)n1` (stereo not given), the INHIBITION is 17.01%.

As to `CCc1noc(CNCCn2cc(C)cn2)n1`, the INHIBITION was found to be -24.75%.

`O=C1CC(c2ccc(O)cc2)c2c(n3ccsc3nc2=O)N1` (stereo not given): the INHIBITION was determined as 37.87%.

Turning to `CSC(C)(C)CNC(=O)NCc1cccc(-n2ccnc2)c1`, the INHIBITION is on record as -27.12%.

In the case of `CCN(C)C(=O)c1cccc(S(=O)(=O)NCCc2csc(N)n2)c1`, the INHIBITION stood at 67.22%.

Regarding `COc1nn(C)c2c1CCCN(S(=O)(=O)c1cccc(F)c1)C2`, the INHIBITION is on record as 52.47%.

`Cc1ccc(N2CC[C@@H]3CN(Cc4cc[nH]n4)C[C@@H]3C2)nn1`: the INHIBITION was determined as 27.95%.

Regarding `O=C(Cn1cccn1)N1CCc2[nH]nc(-c3ccc4c(c3)OCO4)c2C1`, the INHIBITION is 37.41%.

In the case of `CC(C)NS(=O)(=O)c1cc(C(=O)O)cc(-c2ccc3c(c2)OCO3)c1`, the INHIBITION was -12.67%.

In the case of `COc1ccc(C(=O)NS(=O)(=O)c2cncc(Br)c2)cc1`, the INHIBITION came to 53.12%.

`CN1CCN(S(=O)(=O)c2ccc(C(=O)N3CC[C@@H](O)C3)cc2)CC1=O`: the INHIBITION was -27.61%.

Take `CN(C)c1nccc(N2CCO[C@H]3CN(Cc4ccco4)C[C@H]32)n1`: the INHIBITION came to 28.14%.

For `CCc1ccc2c(c1)C(CCNC(=O)CSC(F)(F)F)C(=O)N2` (stereo not given), the INHIBITION was 26.51%.

For the compound `CC(C)c1cc(NC2CCN(C(=O)N3CCCC3)CC2)ncn1`, the INHIBITION is recorded as 52.98%.

With `CS(=O)(=O)CCN1CCC(Nc2c(Cl)cccc2C#N)CC1`, the INHIBITION was found to be -23.01%.

Turning to `COC(=O)c1cc(C(=O)N2CCC(C)CC2)n(-c2ccccc2)n1`, the INHIBITION is recorded as 35.23%.

With `CCC1c2ccsc2CCN1C(=O)NCc1ccccn1` (stereo not given), the INHIBITION is recorded as -77.99%.

For the compound `CSc1ccc(-c2nc(CN3CCC(NC(C)=O)C3)c(C)o2)cc1` (stereo not given), the INHIBITION was 52.77%.

On to `c1c(CN2CCCCC2)nc2n1CCN(CC1CC1)C2`, for which the INHIBITION was determined as 7.13%.

Consider `Cc1cccc(CNC[C@H]2Cn3ccnc3CO2)n1`, for which the INHIBITION worked out at 9.42%.

On to `O=C(c1cccnc1)N1CCC(Oc2cccc(C(F)(F)F)c2)CC1`, for which the INHIBITION is 45.82%.

As to `CC(C)CC(=O)N1CCCC1c1cc(CO)[nH]n1` (stereo not given), the INHIBITION turned out to be 31.92%.

Consider `CC[C@@H](CO)Nc1nccc(-c2c[nH]c3cc(C(=O)OC)ccc23)n1`, for which the INHIBITION is recorded as 17.01%.

Regarding `CC(C)N(Cc1ccccn1)C(=O)CCOc1cccc(F)c1`, the INHIBITION is reported as 5.43%.

For the compound `O=C(C1CCOC1)N1CCN(Cc2ccc3c(c2)CCO3)CC1` (stereo not given), the INHIBITION is 47.87%.

With `CSc1ncccc1C(=O)NCc1ccc(N(C)C)cc1`, the INHIBITION is on record as 10.65%.

For the compound `CCCc1ccc(C(=O)N2CCn3c(nnc3C(C)C)C2)cc1`, the INHIBITION was found to be 15.08%.

With `COCCN1CCC2(CC1)CC(Nc1ccc(C)nn1)CO2` (stereo not given), the INHIBITION was 7.72%.

Turning to `Cc1ccc(Sc2nccn(C)c2=O)cc1`, the INHIBITION was -2.44%.

Take `CC(O)CNC(=O)c1nc(Cc2c(Cl)cccc2Cl)no1` (stereo not given): the INHIBITION was 20.71%.

Turning to `CNC(=O)C(NC(=O)c1nccn2ccnc12)c1ccc(F)c(F)c1` (stereo not given), the INHIBITION was 29.53%.

Regarding `CC(C)Nc1nc(-c2ccccc2)nc2c1CCN(C(=O)CC#N)CC2`, the INHIBITION is listed as 27.22%.

Take `Cc1cccc(CN2CCc3onc(CN(C)C)c3C2)n1`: the INHIBITION is listed as 26.77%.

In the case of `COc1cccc(CN2CCCC3(CCN(C(=O)[C@H]4CCCO4)C3)C2)c1` (stereo not given in full), the INHIBITION was found to be 21.89%.

For `Cc1ccsc1C(=O)NC(C)c1ccc2c(c1)CCC(=O)N2` (stereo not given), the INHIBITION is on record as 0.48%.

Regarding `O=C(Cn1nc(Br)nc1Br)N1CCCC1`, the INHIBITION was determined as -14.58%.

Take `Cc1nc(N2CCN(C(=O)c3ccco3)CC2)c2c(n1)c(C)nn2C`: the INHIBITION was 1.77%.

Consider `CC(c1ccccn1)N(C)Cc1ccc(-n2ccnc2)cc1` (stereo not given), for which the INHIBITION is 2.67%.

For `Cc1nccn1C1CCCN(C(=O)CCc2nc(C(C)C)no2)C1` (stereo not given), the INHIBITION is 21.71%.

`O=C(COCc1ccco1)Nc1cc(C(F)(F)F)c[nH]c1=O`: the INHIBITION was 66.2%.

`CCOCc1cncc2c1CCN(S(=O)(=O)c1cccc(C)c1)C2`: the INHIBITION is listed as 9.36%.

`O=C1NCC2(CCN(C(=O)c3ccc4c(c3)CCCO4)CC2)O1`: the INHIBITION is reported as 50.59%.

For `CCc1ccc(CN2CCc3ncnc(N4CCOCC4)c3CC2)o1`, the INHIBITION is reported as -21.37%.

Turning to `O=C1CC(NS(=O)(=O)N2CCOCC2)CN1Cc1ccc(F)cc1` (stereo not given), the INHIBITION was 57.75%.

With `CN1CCOC(CNCc2cnc(C(C)(C)C)s2)C1` (stereo not given), the INHIBITION was 11.01%.

On to `COc1ccc(CCNC(=O)C2CCOC2)c(Cl)c1` (stereo not given), for which the INHIBITION is -7.69%.

As for `CCS(=O)(=O)N1CCc2ccc(NC(=O)Nc3cccc(F)c3)cc21`, the INHIBITION is 78.93%.

With `CCn1c(N)nc2cc(C(=O)N(C)Cc3cc(C(C)(C)C)n[nH]3)cnc21`, the INHIBITION is 58.17%.

In the case of `CCN(CC)S(=O)(=O)N(C)Cc1ccc2c(c1)OCCO2`, the INHIBITION was found to be 8.06%.

Regarding `CC(C)(C)C(=O)NCCCn1cncn1`, the INHIBITION was 32.55%.

For the compound `O=C([C@H]1CCCO1)N1CCc2ncnc(NC3CC3)c2CC1`, the INHIBITION was -15.36%.

In the case of `COc1ccc(CN(C)c2ncc(S(N)(=O)=O)s2)c(OC)c1`, the INHIBITION was 67.36%.

In the case of `CC(C)N(C)S(=O)(=O)c1ccc2c(c1)CCN(C(=O)c1cscn1)C2`, the INHIBITION stood at -68.29%.

On to `CN(C)C(=O)n1c(C(=O)NC(C)(C)CO)cc2c1c1ccccc1n2C`, for which the INHIBITION amounted to 50.35%.

Regarding `Cc1nc(CN2CCCC(N(C)Cc3nnc(C4CC4)o3)C2)no1` (stereo not given), the INHIBITION is on record as -10.47%.

The record behind these values is ChEMBL document CHEMBL4513216, “Probing the Open Global Health Chemical Diversity Library for Multistage-Active Starting Points for Next-Generation Antimalarials” (ACS Infect Dis, 2020).
